# Data reported in article PMC7826789 (International Journal of Molecular Sciences, 2021).
# Columns and labels:
# Conditions in all cases: Compound Concentration (nM):1000
# [1] = system: TXK
# [2] = system: TYK2(JH1domain-catalytic)
# [3] = system: TYK2(JH2domain-pseudokinase)
# [4] = system: TYRO3
# [5] = system: ULK1
# [6] = system: ULK2
# [7] = system: ULK3
# [8] = system: T1, VEGFR2
# T1 construct: gene KDR
# [9] = system: T2, VPS34
# T2 construct: gene PIK3C3
# [10] = system: VRK2
# [11] = system: WEE1
# [12] = system: WEE2
# [13] = system: WNK1
# [14] = system: WNK2
# [15] = system: WNK3
# [16] = system: WNK4
# [17] = system: T3, YANK1
# T3 construct: gene STK32A
# [18] = system: T4, YANK2
# T4 construct: gene STK32B
# [19] = system: T5, YANK3
# T5 construct: gene STK32C
# [20] = system: T6, YES
# T6 construct: gene YES1
# 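Also: KINOMEscan scanMAX binding as percent activity remaining versus control; lower means stronger binding.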
SMILES,Percent Control [1],Percent Control [2],Percent Control [3],Percent Control [4],Percent Control [5],Percent Control [6],Percent Control [7],Percent Control [8],Percent Control [9],Percent Control [10],Percent Control [11],Percent Control [12],Percent Control [13],Percent Control [14],Percent Control [15],Percent Control [16],Percent Control [17],Percent Control [18],Percent Control [19],Percent Control [20]
Nc1ncnc2occ(-c3ccc(NC(=O)Nc4cc(C(F)(F)F)ccc4F)cc3)c12 [GW770249X],100%,100%,100%,100%,100%,93%,100%,0.9%,100%,100%,100%,100%,96%,100%,100%,100%,99%,100%,100%,98%
CCS(=O)(=O)c1ccc(OC)c(Nc2ncc(-c3cccc(OC)c3)o2)c1 [GW580509X],74%,100%,100%,100%,87%,80%,99%,23%,100%,100%,100%,100%,99%,100%,100%,100%,100%,100%,100%,74%
COc1cccc(-n2ncc3c(N/N=C/c4ccncc4)ncnc32)c1 [GW784752X],90%,88%,11%,74%,67%,69%,100%,75%,100%,85%,100%,89%,98%,100%,100%,100%,100%,88%,100%,87%
CN1CCN(C(=O)c2ccc(NC(=O)Nc3ccc(N(C)c4ccnc(Nc5ccc(CS(C)(=O)=O)cc5)n4)cc3)cc2)CC1.Cl [GW830263A],15%,4.2%,6.5%,92%,79%,78%,7.6%,1.1%,74%,93%,100%,99%,94%,67%,93%,100%,68%,100%,100%,96%
O=C(Nc1n[nH]c2nc(-c3ccc(O)cc3)c(Br)cc12)C1CC1 [SB-725317],100%,52%,100%,100%,100%,100%,100%,57%,100%,100%,100%,100%,84%,98%,100%,98%,100%,100%,100%,100%
O=C1Nc2ccc(C(=O)c3ccco3)cc2C1=Cc1cc(Cl)c(O)c(Cl)c1 [GW406108X],100%,35%,41%,86%,,71%,60%,78%,11%,74%,100%,100%,89%,100%,93%,100%,100%,100%,100%,100%
Cl.O=S1CCN(Cc2ccc(-c3ccc4ncnc(Nc5ccc(OCc6ccccc6)c(F)c5)c4c3)o2)CC1 [GW576924A],100%,100%,100%,100%,90%,100%,94%,97%,100%,100%,100%,100%,100%,100%,100%,100%,100%,100%,100%,100%
CCn1c(-c2nonc2N)nc2c(C#CC(C)(C)O)nc(OCCNC)cc21.Cl [GSK949675],100%,95%,95%,100%,88%,100%,94%,83%,100%,67%,92%,100%,100%,100%,100%,51%,87%,89%,100%,100%
COc1cc2ncn(-c3cc(O[C@H](C)c4ccccc4Cl)c(C(N)=O)s3)c2cc1OC [GSK237701A],96%,45%,97%,100%,92%,75%,100%,33%,0.3%,80%,100%,76%,2.9%,6.1%,0.8%,11%,91%,100%,92%,87%
Cl.O=C(Nc1ccc(Oc2ccc3[nH]c(NC(=O)c4ccccc4)nc3c2)cc1)Nc1cc(C(F)(F)F)ccc1F [GW709042A],97%,100%,100%,94%,100%,100%,100%,49%,100%,100%,100%,100%,91%,100%,88%,100%,88%,100%,100%,100%
CC1=C(C(=O)Nc2ccc3[nH]ncc3c2)C(c2ccc(Cl)c(Cl)c2)CC(=O)N1 (stereo not drawn) [GSK299115A],100%,14%,100%,89%,81%,72%,87%,92%,83%,72%,84%,73%,95%,100%,69%,82%,93%,82%,99%,81%
CC(C)COC(=O)c1ccc2c(c1)/C(=C/Nc1ccc(S(N)(=O)=O)cc1)C(=O)N2 [GW416981X],100%,42%,100%,100%,0.1%,0.3%,13%,63%,100%,100%,100%,100%,100%,100%,100%,100%,100%,100%,100%,100%
COc1cccc(-c2c[nH]c3c(N/N=C/c4ccncc4)ncnc23)c1 [GW814408X],100%,19%,0.1%,100%,100%,91%,68%,61%,65%,100%,100%,98%,96%,75%,99%,100%,90%,100%,100%,61%
COc1cc(N2CCN(C(C)C)CC2)ccc1Nc1nc(Nc2ccc(F)cc2C(=O)NC[C@@H](O)CO)c2cc[nH]c2n1 [GSK1392956A],92%,100%,100%,74%,65%,77%,100%,100%,82%,68%,96%,100%,92%,100%,100%,69%,100%,100%,100%,99%
COc1ccc2cc(-c3c(-c4ccncc4)nc(-c4ccc(S(C)(=O)=O)cc4C)n3C)ccc2c1 [SB-633825],90%,73%,100%,72%,72%,88%,73%,49%,86%,58%,86%,53%,97%,78%,92%,72%,41%,26%,70%,46%
COc1ccc2c(-c3ccnc(Nc4cccc(OC(F)(F)F)c4)n3)cnn2n1 [GW810372X],67%,98%,75%,100%,100%,100%,100%,73%,29%,95%,100%,100%,100%,61%,90%,100%,100%,100%,100%,100%
NS(=O)(=O)c1ccc(Nc2ncc(-c3ccccc3)o2)cc1 [GW572399X],100%,100%,100%,100%,100%,91%,88%,22%,100%,100%,100%,100%,89%,100%,100%,100%,100%,100%,100%,100%
CN(C)CCNC(=O)Nc1ccc(N(C)c2ccnc(Nc3ccc(CS(C)(=O)=O)cc3)n2)cc1.Cl [GW830900A],61%,35%,49%,85%,94%,97%,80%,21%,77%,100%,94%,88%,92%,64%,99%,100%,68%,100%,100%,77%
NS(=O)(=O)c1ccc(N/N=C2\C(=O)Nc3ccc(-c4cnco4)cc32)cc1 [GW276655],76%,24%,37%,40%,84%,82%,40%,71%,92%,89%,88%,72%,87%,100%,56%,100%,56%,100%,63%,69%
COc1ccc2[nH]c3c4[nH]c5ccc(OC)cc5c4c4c(c3c2c1)C(=O)NC4=O [GW296115X],100%,87%,84%,71%,100%,87%,43%,59%,80%,98%,53%,87%,91%,66%,92%,88%,69%,97%,84%,73%
